This passage reports sensor-assay potency score (higher = more potent) results from the OligoGym collection.
Also: reference of the scale not given here.

One assay concerns the target MAN1C1. Put plainly: pooled miR-30 sensor sort-seq; sequence = guide strand. The note with it: shRNA.
As to TTGAGAACAGTCTCAAATCCTG, the sensor-assay potency score (higher = more potent) is -0.222.

Turning to TTCGGAACACCTCTTCTCCTGT, the sensor-assay potency score (higher = more potent) was -0.298.

On to TTAGCCTCCATATCTGTCTTGC, for which the sensor-assay potency score (higher = more potent) was -0.298.

The sequence TAACGCTTATAGCTCTGCCAAG registered a sensor-assay potency score (higher = more potent) of -1.49.

In the case of TATGACTCGTGACACGTCTTGG, the sensor-assay potency score (higher = more potent) is -0.605.

Turning to TTTGTGTGTGTGCAAACACTGG, the sensor-assay potency score (higher = more potent) was -1.13.

Consider TTCGATCTTCCTGAGGACCTTG, for which the sensor-assay potency score (higher = more potent) is 0.041.

TTGTGTGTGTGCAAACACTGGG: the sensor-assay potency score (higher = more potent) was determined as 0.0469.

As for TTGAACATAGGGTCAGTGTTGG, the sensor-assay potency score (higher = more potent) is -0.0716.

TAGAAAGAAGCTCTGCTGCTTG: the sensor-assay potency score (higher = more potent) amounted to 0.252.

In the case of TTATTCGGAACACCTCTTCTCC, the sensor-assay potency score (higher = more potent) is -0.384.

The next assay has as its target MANEAL. The assay is described as above. Conditions: shRNA.
ATAGTACTTGCCATTGACCCTG registered a sensor-assay potency score (higher = more potent) of -0.405.

The sequence TTTGATGAAGTGCTCCGCCCAG displayed a sensor-assay potency score (higher = more potent) of -0.378.

The sequence ATGCTGGTGTCTATGTAGCCAG had a sensor-assay potency score (higher = more potent) of -1.86.

On to TTGATGAAGTGCTCCGCCCAGC, for which the sensor-assay potency score (higher = more potent) is -0.595.

Sequence TAGTACTTGCCATTGACCCTGT gave a sensor-assay potency score (higher = more potent) of -0.0343.

As for AAGTTCTTCACAGCTTTCCAGT, the sensor-assay potency score (higher = more potent) is -0.845.

The sequence TAGCTGGCCGAGATCTTGGGGT had a sensor-assay potency score (higher = more potent) of -1.02.

TAGAAGGCGTGCAGGTCCGAGT gave a sensor-assay potency score (higher = more potent) of -1.05.

Sequence ATGAACATGAGGTTGTTGGCAT displayed a sensor-assay potency score (higher = more potent) of 0.179.

TACCACGAGTAGTAGAAGGCGT displayed a sensor-assay potency score (higher = more potent) of -0.339.

In turn, TTGTGGTTGTTCCAGGGCCGAA had a sensor-assay potency score (higher = more potent) of -1.8.

Sequence TTCTCTTTGATGAAGTGCTCCG registered a sensor-assay potency score (higher = more potent) of -0.00624.

In another assay the target is MAP4K4. The description is as above. The note with it: shRNA.
As to TAGACTTGTCCATAGGTGCCAT, the sensor-assay potency score (higher = more potent) is -0.0714.

TAGAACTACATCCTTGGTGATC displayed a sensor-assay potency score (higher = more potent) of -1.1.

Take TTGTATTTACGAATCTCCGGGG: the sensor-assay potency score (higher = more potent) was -0.365.

As for TTATAGACTTGTCCATAGGTGC, the sensor-assay potency score (higher = more potent) was -0.62.

TACATCATCATGGACAATCATG showed a sensor-assay potency score (higher = more potent) of -1.13.

On to TAGATCACTTTCAACCTCTGGC, for which the sensor-assay potency score (higher = more potent) worked out at 0.492.

Sequence TTCTCTTTCAACTCTCCTCTTT showed a sensor-assay potency score (higher = more potent) of -0.401.

For the sequence TTGCCTTTTATATTCTTCCTGC, the sensor-assay potency score (higher = more potent) is -0.0293.

For TTCTTGTTCTCTCCTTCGCTGT, the sensor-assay potency score (higher = more potent) is -0.84.

Turning to TTTGTTGAAATCGTCTTCGGTT, the sensor-assay potency score (higher = more potent) worked out at 0.0416.

TTTGATGCTACACTGGATCATA: the sensor-assay potency score (higher = more potent) was -0.597.

Sequence TTGACCACTGAGCCTTTCCGGG gave a sensor-assay potency score (higher = more potent) of -1.11.

The next assay concerns the target MAPK4. Described as above. Conditions: shRNA.
TAATGCTGATCAACGATCCTTG: the sensor-assay potency score (higher = more potent) worked out at 0.275.

With TTAGTAGTTATAACAATTCCTC, the sensor-assay potency score (higher = more potent) was -0.514.

The sequence TTAAAGAAAAAACAAAACCCAA gave a sensor-assay potency score (higher = more potent) of -1.11.

Sequence TTGCTGTTGACACCTCTCTTTT displayed a sensor-assay potency score (higher = more potent) of -1.31.

Consider TACCACTTTGTTACCAACCCTT, for which the sensor-assay potency score (higher = more potent) was -0.102.
